Experimental data from PubChem BioAssay (NCI).
Compounds without any hit were thinned out: in the full panel of roughly 83,000, 20% have a hit.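 The test compound was applied at a single concentration to cells in 96-well plates for 48 hours, and percent growth was recorded.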 The source made the active and inactive calls. Rule for the calls: active = growth percent below 10; inactive = the rest.

Key:
Test in all cases: NCI-60 one-dose screen, 48 h (100 = growth as untreated, 0 = no growth, -100 = all killed)
Details in all cases: 10 µM unless noted
[1] = system: HCT-15 colon
[2] = system: HT29 colon
[3] = system: SNB-75 CNS
[4] = system: SNB-19 CNS
[5] = system: U251 CNS
[6] = system: PC-3 prostate
[7] = system: SK-MEL-5 melanoma
[8] = system: UACC-62 melanoma
[9] = system: LOX IMVI melanoma
[10] = system: SK-MEL-28 melanoma

Measured: growth

Clc1nccc2c(-c3csc(-c4c[nH]c5ccccc45)n3)c[nH]c12
inactive: [2] 23.6% | [3] 41.4% | [4] 71.8% | [5] 20.9% | [6] 40.1% | [7] 55.8% | [8] 43.9% | [9] 28.2% | [10] 23.9%
active: [1] -39.6%

CCN(CC)c1ccc(/C=C\c2cc(C)c3cc(C)ccc3n2)cc1
active: [2] -17.9% | [7] 2.69%
inactive: [1] 21.1% | [3] 39.7% | [4] 49.5% | [5] 25.6% | [6] 23.1% | [8] 36.8% | [9] 18.1% | [10] 50.7%

COC(=O)C1=C(C(=O)Nc2cccnc2)C2OC1(C(Cc1ccccc1)Oc1ccccc1)C1OC21 (stereo not given)
active: [10] -75.4%
inactive: [1] 14.4% | [2] 59.1% | [3] 88.7% | [4] 102% | [5] 101% | [6] 69.6% | [7] 107% | [8] 69.7% | [9] 80.7%

COc1cc(C(=O)/C=C/c2ccc(N3CCN(C)CC3)cc2)cc(OC)c1OC
inactive: [1] 92.5% | [2] 94.7% | [3] 82.2% | [4] 95.3% | [5] 99.5% | [6] 99.3% | [7] 103% | [8] 86.8% | [9] 90.4% | [10] 103%

CCCCn1sc(=O)n(Cc2ccc(CNC(=O)OCc3ccc4c(Cl)cc(Cl)c(O)c4n3)cc2)c1=O
inactive: [1] 19% | [2] 101% | [3] 81.1% | [4] 52.5% | [5] 41.1% | [6] 58.5% | [7] 59.5% | [8] 47.9% | [9] 46% | [10] 69.2%

O=C(CCl)Nc1ccc2c(Nc3cc(O)ccc3Cl)ncnc2c1
active: [1] -81.3% | [2] -74.5% | [3] -96.7% | [4] -61.9% | [5] -89.8% | [6] -74.4% | [7] -88.4% | [8] -68.7% | [9] -81.6% | [10] -66.4%

COc1ccc(OC)c(-c2cn3nc(-c4c[nH]c5ccc(Br)cc45)sc3n2)c1
active: [9] -50.5%
inactive: [1] 24.6% | [2] 10% | [3] 45% | [4] 75.4% | [5] 36.9% | [6] 40.9% | [7] 75.3% | [8] 50.1% | [10] 59.5%

C=C1C(=O)O[C@H]2[C@H]1CC/C(Cn1cc(-c3cc(C(F)(F)F)cc(C(F)(F)F)c3)nn1)=C\CC[C@@]1(C)O[C@@H]21
active: [1] -90.6% | [2] -86% | [3] -96.6% | [4] -80.3% | [5] -97.6% | [6] -81% | [7] -99.5% | [8] -76.6% | [9] -87.1% | [10] -82.7%

COc1cc(C2=NN(C(C)=O)C(c3ccc(N(C)C)cc3)C2)cc(OC)c1OC (stereo not given)
inactive: [1] 102% | [2] 108% | [3] 96.2% | [4] 89.8% | [5] 97.3% | [6] 105% | [7] 91.1% | [8] 87.9% | [9] 96.5% | [10] 106%

C/C(=C(/c1ccc(Cl)cc1)c1ccc(OCCCN(C)C)cc1)c1ccc(Cl)cc1
inactive: [1] 50.4% | [2] 16.3% | [3] 96.4% | [4] 97.3% | [5] 75.9% | [6] 84.8% | [7] 93.8% | [8] 109% | [9] 78.1% | [10] 99.5%

COc1ccc(-c2cc(-c3cc(OC)c(OC)c(OC)c3)c(C#N)c(=O)n2CCCCCC(=O)NO)cc1
inactive: [1] 71.7% | [2] 101% | [3] 70.1% | [4] 89.8% | [5] 81.9% | [6] 89.4% | [7] 91.4% | [8] 93.3% | [9] 78.7% | [10] 109%

CCC(C)Nc1ccc(NC(C)CC)cc1 (stereo not given)
inactive: [1] 97.7% | [2] 71.5% | [3] 83.2% | [4] 101% | [5] 87.9% | [6] 80.7% | [7] 100% | [8] 87.1% | [9] 74% | [10] 104%

CCOC(=O)c1c(NC(=O)CSc2n[nH]c3nc4ccccc4n23)sc(CC)c1C
inactive: [1] 97.9% | [2] 109% | [3] 95.3% | [4] 103% | [5] 97.6% | [6] 61.5% | [7] 98% | [8] 77.9% | [9] 99% | [10] 113%

O=C1Nc2ccc(F)cc2/C1=C\c1nc(-c2ccccc2F)n2ccccc12
inactive: [1] 26.3% | [2] 13.8% | [3] 95.8% | [4] 94.3% | [5] 73.5% | [6] 76.3% | [7] 89.7% | [8] 94.6% | [9] 61% | [10] 130%

Cc1cc(F)ccc1S(=O)(=O)Nc1cc(-c2c(O)ccc3ccccc23)c(O)c2ccccc12
active: [7] -63.6% | [8] 2.8%
inactive: [1] 10.7% | [2] 52.8% | [3] 46.2% | [4] 37.4% | [5] 18.6% | [6] 15.5% | [9] 16% | [10] 29.4%

O=C(Nc1ccccc1O)c1ccccc1Nc1ccnc(C(F)(F)F)c1
inactive: [1] 104% | [2] 124% | [3] 90.7% | [4] 107% | [5] 102% | [6] 94.4% | [7] 70.7% | [8] 57.7% | [9] 89.3% | [10] 117%

CC(C)[C@@]12C[C@@H](OC(=O)COC(=O)c3ccccc3)[C@@](C)(O1)[C@@H]1CC[C@@H](C)[C@H]1[C@@H]2OC(=O)/C=C/c1ccccc1
inactive: [1] 92.5% | [2] 89.9% | [3] 72.6% | [4] 84.5% | [5] 84% | [6] 74.2% | [7] 90.7% | [8] 83.2% | [9] 89.1% | [10] 107%

COc1ccc(Cc2nnc(Nc3nc4ccccc4s3)s2)cc1
inactive: [1] 92.4% | [2] 110% | [3] 92.2% | [4] 94.2% | [5] 98.2% | [6] 108% | [7] 96.5% | [8] 89.6% | [9] 96.4% | [10] 92.3%

COc1cc2cc(NCc3ccc(OC(F)F)cc3)nc(C)c2cc1OC
inactive: [1] 59.9% | [2] 25.7% | [3] 88.1% | [4] 66.2% | [5] 62.3% | [6] 64.5% | [7] 68.3% | [8] 47% | [9] 27.7% | [10] 72.7%

CCN(CC)c1ccc(/C=N\NC(=O)c2cccc(Nc3ccnc(C(F)(F)F)c3)c2)c(O)c1
inactive: [1] 28.7% | [2] 11.7% | [3] 34.7% | [4] 15.9% | [5] 13.1% | [6] 18.9% | [10] 64.8%
active: [7] -52.2% | [8] -12.2% | [9] -6.15%

COc1ccc2c(O)c(/C=C3\N=Nc4ccccc43)oc2c1C[C@H]1CCNC[C@H]1F
inactive: [1] 33.6% | [2] 19.3% | [3] 61.4% | [4] 67.7% | [5] 65.4% | [6] 40.8% | [7] 48.3% | [8] 41.2% | [9] 35% | [10] 68.3%

O[C@@H](c1cc(C(F)(F)F)nc2c(C(F)(F)F)cccc12)[C@H]1CCCCN1
inactive: [1] 77.5% | [2] 53.8% | [3] 36.6% | [4] 54.8% | [5] 47.7% | [6] 49.4% | [7] 82% | [8] 56.2% | [9] 29.4% | [10] 98.3%

O=S(=O)(c1ccccc1)N1CCCN(c2nc(-c3ccccc3)nc3nc(-c4ccccc4)oc23)CC1
inactive: [1] 109% | [2] 109% | [3] 88.5% | [4] 101% | [5] 107% | [6] 105% | [7] 103% | [8] 102% | [9] 99.9% | [10] 110%

COc1ncc2cc1NS(=O)(=O)c1cccc(c1)C(=O)NCC1=CC=C(S1)c1ncnc3c1SC2=C3C
inactive: [4] 11.5%
active: [1] -18.2% | [2] 4.55% | [3] -12.9% | [5] -10.2% | [6] -24.8% | [7] -38.2% | [8] -46.7% | [9] -32.1% | [10] -62.2%

N#C/C(=C\c1ccc(Cl)cc1Cl)C(=O)Nc1ncc(Cc2ccc(Cl)c(Cl)c2)s1
inactive: [1] 37.7% | [2] 66.3% | [3] 97.9% | [4] 97.7% | [5] 90.9% | [6] 79.3% | [7] 97.8% | [8] 35.2% | [9] 34.4% | [10] 99.6%

COc1ccc2c(c1)c(-c1nc(-c3cn(C)c4ncccc34)cs1)cn2CCO
inactive: [1] 61.1% | [2] 75.3% | [3] 91.3% | [4] 90.2% | [5] 78.5% | [6] 69.1% | [7] 74.2% | [8] 80.4% | [9] 59.3% | [10] 86%
